The values that follow come from PubChem BioAssay.

Active and inactive are the calls of the source.

For one test, the target named is Albumin (Bos taurus) (UniProt P02769). Description: compounds binding labelled BSA control protein – biochemical, small-molecule microarray, Alexa647 label, 635/667 nm fluorescence, artefact control for SMM control protein annotation, profiling panel (AID 1118).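 Further: score merges 667 nm emission intensity and signal-to-noise per printed compound spot.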 The settings on record: BSA-A647 binding, fluorescence 635 nm, higher = more signal.
The nature of test [1]: probe aXIP binding to arrayed compounds – biochemical, NeuroSMM set, 635/667 nm fluorescence, primary screen (AID 1119).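 Further: probe is the protein aXip251-270 applied at 1 µg/mL to compound-printed slides; binding of probe to printed compounds measured as 667 nm fluorescence plus signal to noise.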 The settings on record: small-molecule microarray, higher = more signal, called active from +8 up or from −8 down.
Test [2] in a line: probe aNOTCH3 binding on compound microarray – biochemical, small-molecule microarray, 635/667 nm fluorescence, primary screen (AID 1120).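 Further: probe is a biotin-tagged antibody raised against NOTCH3 rather than NOTCH3 protein; score merges spot fluorescence near 667 nm with spot signal to noise.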 The settings on record: higher = more signal.
Test [3] is described as follows: probe aNOTCH2 binding on compound microarray – biochemical, small-molecule microarray, 635/667 nm fluorescence, primary screen (AID 1121).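 Further: score merges feature fluorescence read at 667 nm with its signal to noise.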 The settings on record: higher = more signal.
Test [4] concerns the target Carbonic anhydrase 2 (Homo sapiens) (UniProt P00918). Description: compounds binding carbonic anhydrase 2 – biochemical, small-molecule microarray, Alexa647-labelled CAII, profiling panel (AID 1122). The settings on record: CAII-A647 binding fluorescence, higher = more signal.
Test [5] can be described thus: COS7 lysate on small-molecule microarray, probe aHis, 635 nm (AID 1123).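 Further: z-score combines 667nm fluorescence intensity with signal-to-noise per printed compound spot.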 Particulars: COS7 cell lysate, fluorescence, higher = more signal.
Test [6] is described as follows: probe aLAP1 signal on lysate-treated microarray – cell lysate, small-molecule microarray, COS7 lysate, primary screen (AID 1124).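 Further: lysate comes from COS7 cells expressing LAP1 and is applied at 0.3 µg/mL; score merges spot fluorescence near 667 nm with signal-to-noise over triplicate slides.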 Particulars: probe aLAP1, fluorescence, higher = more signal.
For another test, the system named is Sam68 (KHDRBS1). In words: compounds binding KHDRBS1 protein – biochemical, small-molecule microarray, 635 nm fluorescence, primary screen (AID 1125).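 Further: score merges 667 nm channel intensity with signal to noise over triplicate slides.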 The settings on record: higher = more signal.
For test [7], the system named is Chordin-like protein 2 (CHRDL2). In words: compounds binding chordin-like 2 – biochemical, small-molecule microarray, 635 nm fluorescence, primary screen (AID 1126).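 Further: printed compound slides probed with Chrdl2 protein at 4 µg/mL for 1 h at 4 C; score merges 667 nm emission intensity with signal to noise over three replicate slides.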 The settings on record: fluorescence 635 nm, higher = more signal.
Test [8] addresses Concanavalin-A (Canavalia ensiformis) (UniProt P02866). Description: compounds binding concanavalin A lectin – biochemical, small-molecule microarray, Alexa647 label, 635 nm, artefact control for SMM control protein annotation, primary screen (AID 1127).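 Further: z combines 667 nm emission intensity with signal-to-noise across three replicate slides.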 Particulars: ConA-A647 binding fluorescence, higher = more signal.

Sequence of Concanavalin-A (Canavalia ensiformis) (P02866 whole entry, looked up): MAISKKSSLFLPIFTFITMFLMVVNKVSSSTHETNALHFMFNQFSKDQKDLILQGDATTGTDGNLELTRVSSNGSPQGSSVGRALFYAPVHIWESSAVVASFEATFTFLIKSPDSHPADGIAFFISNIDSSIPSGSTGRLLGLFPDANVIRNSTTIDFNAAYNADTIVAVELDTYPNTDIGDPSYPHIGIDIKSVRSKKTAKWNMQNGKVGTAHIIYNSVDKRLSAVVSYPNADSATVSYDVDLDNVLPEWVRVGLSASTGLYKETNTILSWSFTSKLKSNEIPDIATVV
Sequence of Albumin (Bos taurus) (P02769 whole entry, looked up): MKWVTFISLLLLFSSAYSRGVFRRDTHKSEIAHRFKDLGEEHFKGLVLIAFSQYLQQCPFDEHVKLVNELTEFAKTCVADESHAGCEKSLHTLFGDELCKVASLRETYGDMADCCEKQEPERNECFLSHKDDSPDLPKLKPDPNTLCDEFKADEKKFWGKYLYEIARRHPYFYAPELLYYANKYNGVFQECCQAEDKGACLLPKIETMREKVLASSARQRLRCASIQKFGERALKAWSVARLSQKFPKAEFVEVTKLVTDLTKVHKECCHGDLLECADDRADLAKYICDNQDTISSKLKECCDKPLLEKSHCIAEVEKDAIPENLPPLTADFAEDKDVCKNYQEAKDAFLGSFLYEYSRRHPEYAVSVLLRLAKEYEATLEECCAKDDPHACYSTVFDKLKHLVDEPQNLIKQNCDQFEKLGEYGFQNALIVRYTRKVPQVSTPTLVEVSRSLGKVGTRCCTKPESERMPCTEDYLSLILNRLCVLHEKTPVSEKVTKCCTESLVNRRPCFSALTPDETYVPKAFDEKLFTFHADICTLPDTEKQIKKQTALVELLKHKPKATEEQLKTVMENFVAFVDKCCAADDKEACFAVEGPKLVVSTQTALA

Regarding `C=CCC(OC(C)=O)[C@@H]1[C@@H](N(Cc2cccc3ccccc23)C(=O)c2ccc(C)cc2)c2cc(OCCCO)ccc2N1C(=O)Cc1ccc(OC)cc1` (stereo not given in full), the composite z-score is 0.15 with Albumin (Bos taurus); 0.114 in [2]; -0.127 in [3]; 0.112 in test [4]; 0.223 in test [5]; -0.0098 in [6]. For the same compound, the composite z-score in the test with Sam68 (KHDRBS1) was 0.175; in test [7], 0.352; in test [8], 0.0517. Also, in test [1], the composite Z-score is -0.858 (inactive).

Consider `COC(=O)[C@@]1(Cc2ccc(F)cc2)[C@H]2c3cc(C(=O)N(C)C)n(CCc4ccccn4)c3C[C@H]2CN1C(=O)c1ccccc1`, for which the composite z-score with Albumin (Bos taurus) is -0.0737; in test [2], 1; in test [3], 0.2; in [4], 0.827; in [5] it was 2.75; in test [6], 0.52. For the same compound, the composite z-score with Sam68 (KHDRBS1) is 1.29; in test [7], -0.464; in test [8], 0.542. In addition, the composite Z-score in test [1] was 0.004 (inactive).

`CN(C)C(=O)[C@@]1(CCC(=O)OC(C)(C)C)N=C(c2ccc(OCCCO)cc2)O[C@H]1c1ccccc1`: the composite z-score in the test with Albumin (Bos taurus) is 0.955; in test [2] it was 0.519; in test [3], -0.0125; in test [4] it was 0.842; in [5], 3.16; in test [6], 0.55. Also, the composite z-score is 0.926 in the test with Sam68 (KHDRBS1), -0.719 in test [7] and 0.683 in test [8]. For the same compound, in test [1], the composite Z-score was 0.58 (inactive).

As for `O=C/C=C/c1ccc2c(c1)OCO2`, the composite z-score was -0.776 with Albumin (Bos taurus); -0.0883 in test [2]; -0.109 in test [3]; -0.0937 in [4]; -0.408 in test [5]; 1.57 in test [6]. Further, the composite z-score in the test with Sam68 (KHDRBS1) was 0.256; in [7] it was 1.11; in test [8] it was 0.176. Further, the composite Z-score in test [1] is 0.16 (inactive).

`CCOC(=O)[C@H]1C/C=C/C[C@H](C(=O)OCC)C(=O)O[C@H]2[C@@H](OC)O[C@H](CO)[C@@H](OC(=O)Nc3ccc4c(c3)OCO4)[C@@H]2OC1=O`: the composite z-score with Albumin (Bos taurus) is 0.783; in [2], 0.0927; in test [3] it was -0.0425; in test [4], 0.484; in test [5], 1.74; in [6] it was 0.143. The composite z-score in the test with Sam68 (KHDRBS1) is 0.521; in test [7], -0.384; in test [8], 0.468. In test [1], the composite Z-score was 0.622 (inactive).

On to `CC(=CC1CCCCC1)[C@@H](NC(=O)c1ccc(C(F)(F)F)cc1)c1ccc(-c2ccccc2)cc1`, for which the composite z-score was 0.938 with Albumin (Bos taurus); -0.0311 in test [2]; 0.0181 in [3]; -0.0824 in [4]; -0.261 in [5]; -0.223 in [6]. For the same compound, the composite z-score with Sam68 (KHDRBS1) was -0.946; in test [7], -0.371; in test [8] it was -0.0536. The composite Z-score in [1] was -0.193 (inactive).

As to `COC(=O)[C@@]1(Cc2ccccc2)[C@H]2c3cc(C(=O)N(C)C)n(Cc4cc(C)n(C)n4)c3C[C@H]2CN1C(=O)c1ccccc1`, the composite z-score with Albumin (Bos taurus) is 1; in [2], 0.718; in test [3] it was 0.258; in test [4], 0.931; in test [5], 2.63; in test [6], 0.993. Also, the composite z-score with Sam68 (KHDRBS1) is 0.812; in test [7] it was -0.979; in test [8], 0.711. Moreover, the composite Z-score in [1] is -0.138 (inactive).

For `O=C(O)[C@H]1C[C@H]2C(=O)NCC(=O)N2[C@H]1c1ccc(O)cc1`, the composite z-score with Albumin (Bos taurus) was 0.346; in test [2] it was 0.791; in test [3] it was -0.0761; in test [4], 0.688; in test [5] it was 0.921; in test [6], 0.0741. The composite z-score in the test with Sam68 (KHDRBS1) was 0.0505; in test [7], 1.26; in test [8], 0.482. In test [1], the composite Z-score was 0.289 (inactive).

With `Cc1cc(C)c(C(O)C2C=CC3C(=O)N(c4ccccc4)C(=O)C3N2Nc2ccc(C#N)cc2)c(C)c1` (stereo not given), the composite z-score is 1.07 with Albumin (Bos taurus); 0.0649 in [2]; 0.115 in [3]; 0.743 in test [4]; 3.02 in test [5]; 0.629 in test [6]. Moreover, the results for the composite z-score (in the test on Sam68 (KHDRBS1); in test [7]; in test [8]) were 1.35, -0.183 and 1.19, respectively. Also, the composite Z-score in [1] is 0.902 (inactive).

Take `COc1ccc([Si](C)(C)[C@@H]2[C@@H](CCn3cc([C@H](O)c4ccccc4)nn3)O[C@]3(C(=O)N(Cc4ccc(N5C(=O)c6cccc7cccc5c67)cc4)c4ccccc43)[C@H]2C)cc1`: the composite z-score with Albumin (Bos taurus) was 0.033; in test [2], -0.13; in test [3], -0.155; in test [4], 0.403; in test [5], 0.791; in test [6], 0.017. The composite z-score is 0.268 in the test on Sam68 (KHDRBS1), -0.177 in [7] and -0.13 in test [8]. In addition, the composite Z-score in [1] is -0.196 (inactive).
